Assay outcomes (PubChem)
14-3-3g Raf: alters human 14-3-3 gamma binding to Raf peptide; FP, 14-3-3gamma / TMR-pS259-Raf peptide binding; inhibition, % at 40 µM; actives 0.19% (n = 160,000); in the data active = inhibition above about 30%
Target sequence (P61981 whole entry, looked up): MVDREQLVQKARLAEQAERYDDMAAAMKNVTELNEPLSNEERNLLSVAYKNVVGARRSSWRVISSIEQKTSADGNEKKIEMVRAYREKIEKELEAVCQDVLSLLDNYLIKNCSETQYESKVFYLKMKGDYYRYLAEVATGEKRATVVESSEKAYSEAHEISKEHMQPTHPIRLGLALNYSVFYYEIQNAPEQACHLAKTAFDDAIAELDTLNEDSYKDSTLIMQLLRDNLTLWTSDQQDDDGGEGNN
Numbers stand for hits; n = inactive; + = active, no number; ! = a repeat was not active. The sample as a whole holds a higher share of hits than the screen did.

SMILES	14-3-3g Raf
COc1ccc2oc(C)c(-c3cnc4ccccn34)c2c1	n
Cc1ccc2ccc(C(Nc3ccccn3)c3sccc3C)c(O)c2n1 (stereo unspecified)	n
COc1ccc2oc(=O)c(C(=O)C[n+]3ccc(N(C)C)cc3)cc2c1	41
CCCCC(CC)CNC(=O)Cn1c(=O)[nH]c2ccccc2c1=O (stereo unspecified)	n
CCc1ccccc1N(CC)C(=O)c1cc2cc3ccc(OC)cc3nc2o1	177
CN(C)S(=O)(=O)c1ccc(/C(O)=C2\C(=O)C(=O)N(CCN3CCCCC3)C2c2ccc(F)cc2)cc1 (stereo unspecified)	n
CC(=O)Nc1ccc(N=Cc2c(O)c(C(=O)Nc3ccccc3)cc3ccccc23)cc1	174
CCCc1ccc(-c2ccc(C(=O)Nc3cccc([N+](=O)[O-])c3)cc2)nc1	n
COc1ccc(-c2nc(-c3ccccc3)c(-c3ccc([N+](=O)[O-])cc3)[nH]2)cc1	n
CC(=O)Nc1ccc(Nc2ccccc2)c2c1C(=O)c1ccccc1C2=O	n
CC(=O)Nc1ccc(N=Cc2c(OC(=O)c3cccc4ccccc34)ccc3ccccc23)cc1	n
CCOC(=O)c1cnc2c(OC)cccc2c1N1CCC(C(N)=O)CC1	n
CNS(=O)(=O)c1cc(-c2nnc(Nc3cccc(C(F)(F)F)c3)c3ccccc23)ccc1C	n
CCOc1ccccc1C1NN(C(=O)c2cccc(Br)c2)C2C(=O)N(c3ccc(C)cc3)C(=O)C12 (stereo unspecified)	n
O=C(O)CCCN1C(=O)c2cccc3c(O)ccc(c23)C1=O	137.5
COc1ccc(OC)c(NC(=O)Cc2ccccc2[N+](=O)[O-])c1	n
CC(Cc1ccc(O)c(O)c1)C(C)Cc1ccc(O)c(O)c1 (stereo unspecified)	60.1
O=C1c2cccc3c(N4CCCCC4)ccc(c23)C(=O)N1c1ccccc1	n
COc1ccc(Cl)cc1NC(=O)c1cc(S(=O)(=O)NCc2ccc(C)cc2)ccc1F	n
O=C1c2cccc3c(NCCCO)ccc(c23)C(=O)N1CCCO	+
CCN1C(=O)c2cccc3c(S(=O)(=O)N4CCCc5ccccc54)ccc1c23	32.5
CCCS(=O)(=O)N1N=C(c2ccc(NS(C)(=O)=O)cc2)CC1c1ccccc1F (stereo unspecified)	71
N[C@@H](Cc1ccc(O)c(O)c1)C(=O)O	n
Cc1ccc(N2C(=O)c3cccc4c(Cl)ccc(c34)C2=O)cc1	n
OC(CN1CCOCC1)CN(c1ccccc1)c1ccccc1 (stereo unspecified)	92
SMILES	14-3-3g Raf
COc1ccc(-c2cc(C(F)(F)F)n3nc(C(=O)Nc4ccc(C)cc4C)cc3n2)cc1	n
CCOc1ccc(-c2nc3cc(N=Cc4c(O)ccc5ccccc45)ccc3o2)cc1	n
CC(=O)[C@]1(O)Cc2c(O)c3c(c(O)c2[C@@H](O[C@H]2C[C@H](N)[C@H](O)[C@H](C)O2)C1)C(=O)c1ccccc1C3=O	116.9
CCN1CCN(CCCNC(=O)c2cc3cc4ccc(C)cc4nc3o2)CC1	n
CCOC(=O)C1=C(N)Oc2cc(O)ccc2C1c1cccnc1 (stereo unspecified)	n
Cc1ccc(S(=O)(=O)N2CCSC2c2cccc([N+](=O)[O-])c2)cc1 (stereo unspecified)	n
CCN(CC)S(=O)(=O)c1ccc2nc(-c3ccccc3)[nH]c2c1	n
COC(=O)c1ccc(Sc2ccccc2)c([N+](=O)[O-])c1	n
Cc1ccc(-c2nc3cc(N=Cc4cccc([N+](=O)[O-])c4O)ccc3o2)cc1C	n
CCCCNC(=O)c1ccc(Sc2ccc(C)cc2)c(NC(C)=O)c1	n
CN=C1SC(CC(=O)Nc2ccccc2OC(F)F)C(=O)N1C (stereo unspecified)	n
COc1ccccc1N=Cc1c(O)c(C(=O)Nc2ccccc2OC)cc2ccccc12	78
O=C(CCNS(=O)(=O)c1ccc(Cl)cc1)NCc1cccnc1	n
CC(C)(C)c1cc(NC(=O)c2cc3nc(-c4cccs4)cc(C(F)(F)F)n3n2)no1	n
CCOCCCNC(=O)c1cnn2c(C)c3c(nc12)CCCC3	n
Cc1ccc(-n2c(SCC(=O)Nc3ccccc3F)nc3c([nH]c4ccccc43)c2=O)cc1	n
O=C1CN(CCc2ccccc2)CC(=O)N1CCc1ccccc1	166
C=CCSc1nnc2c(n1)OC(c1cccc(C)n1)Nc1ccccc1-2 (stereo unspecified)	n
O=C(CSc1nc2ccccc2c(=O)n1CCC1=CCCCC1)NCc1ccccc1Cl	n
O=C1c2ccccc2C(=O)N1c1ccc(Cl)cc1	n
COCCN1C(=O)c2ccccc2C(C(=O)NCc2ccc(C)o2)C1c1c[nH]c2ccccc12 (stereo unspecified)	n
Cc1ccc2nc(NC(=O)CSc3nccn3-c3cccc(C)c3C)sc2c1	n
CCOC(=O)Cc1ccc(NCc2cccs2)cc1	n
Cc1ccc(-c2nnc(SCc3cc(=O)n4cc(Br)ccc4n3)nc2-c2ccc(C)cc2)cc1	n
C[C@H](Cc1ccc(O)c(O)c1)[C@@H](C)Cc1ccc(O)c(O)c1	n
SMILES	14-3-3g Raf
Cc1ccccc1CNC(=O)c1ccc(N(C)S(=O)(=O)c2ccccc2)cc1	n
Oc1ccc(NCc2cccs2)cc1	52
CCOC(=O)CN=C1CC(C)(C)CC2=C1Sc1ncnc(OC)c1N2	81.1
CCOC(=O)C1=C(C)N(C)C(SC)=NC1c1ccco1 (stereo unspecified)	n
COc1ccc(CNc2oc(COc3ccc(Br)cc3)nc2C#N)cc1	n
COC(=O)c1ccc2c(=O)n(-c3cc(C)cc(C)c3)c(=S)[nH]c2c1	n
O=C1c2ccccc2-c2ccc(Br)c3cccc1c23	n
Nc1c2c3c(c(Cl)ccc3[nH]c1=O)C(=O)c1ccccc1-2	n
O=C(O)CCCCN1C(=O)c2ccccc2C1=O	n
CC1CCN(C(=O)c2c(NC(=O)c3cccs3)sc3c2CCC(C(C)(C)C)C3)CC1 (stereo unspecified)	n
OC(CN1CCOCC1)CN1CCOCC1	n
CC(C)CCNC(=O)Cn1nc(-c2ccc(Cl)cc2)ccc1=O	n
COc1ccccc1CNC(=O)CCn1c(=O)c2ccccc2n(Cc2c(C)cc(C)cc2C)c1=O	n
Cc1ccc2cc3cc(C(=O)NCCCN4CCC(C)CC4)oc3nc2c1	n
Cc1ccc(CNC(=O)c2ccc(N(C)S(=O)(=O)c3ccccc3)cc2)cc1	53
COC(=O)C1=C(C)NC2=C(C(=O)CCC2)C1c1cc(C)sc1SC (stereo unspecified)	n
CC(=O)NC(=O)c1cc2c(ccc3ccccc32)oc1=Nc1ccccc1C	n
CCc1ccc(S(=O)(=O)N=C2C=C(Nc3ccccc3)C(=O)c3ccccc32)cc1	n
CCN1CCN(CCC(=O)Nc2ccc3c(c2)OCCO3)CC1	n
